# Measurements from PubChem BioAssay AID720650 (Broad Institute, 2013).
# Values without a mark were called inactive. Active and inactive are the calls of the source. No rule for the calls is given here.
# Assay: Biochemical counterscreen for C difficile toxins, absence of UDPG, inhibitor dose response (AID 720650)
row,Structure (SMILES),AC50
1,CCc1ccccc1NC(=O)CN1CCN(CC(=O)NCc2ccc(Cl)cc2)CC1,inactive
2,O=C(NNc1nc2c(F)cccc2s1)C1COc2ccccc2O1 (configuration not stated),0.34 µM (active)
3,COc1ccc(NS(=O)(=O)c2cc(N=Nc3c(O)[nH]c(=O)[nH]c3=O)ccc2Cl)cc1,inactive
4,Cc1ccc(C(=O)OCC(=O)c2cc(C)n(CC3CCCO3)c2C)cc1 (configuration not stated),inactive
5,CCCNC(=O)Nc1ccc2c(c1)C(=O)N(C)[C@H]1CC[C@H](CC(=O)NC3CCC3)O[C@@H]1CO2,inactive
6,O=C(NCc1ccccc1)C1Cc2c(-c3cccc(F)c3)ccnc2O1 (configuration not stated),inactive
7,COc1ccc(-c2ccc3c(c2)[C@@H]2[C@@H](CCN2C(=O)C2CC2)[C@H](CO)N3C)cc1,14.8 µM (active)
8,Cc1cnc([N+](=O)[O-])n1CCOC(=O)NC(=O)c1ccc(F)cc1,inactive
9,CCn1c(=S)[nH]c2c(=O)n(C)c(=O)n(C)c21,13.2 µM (active)
10,Cc1ccc(NS(=O)(=O)c2ccc(C)c(NC(=S)NCCN3CCOCC3)c2)c(C)c1,inactive
11,COc1ccccc1N1CC(O)=C(c2nc3ccccc3s2)C1=N,> 39 µM
12,Nc1ccc2c(c1)[nH]c(=O)c1cc(N)ccc12,13 µM (active)
13,Cc1ccc(/C=C/c2onc(C)c2S(=O)(=O)N2CCC(C(=O)N3CCN(C)CC3)CC2)cc1,inactive
14,COc1ccc(C(=O)Nc2ccc3c(c2)C(=O)N(C)[C@@H]2CC[C@H](CC(=O)NCC4CC4)O[C@@H]2CO3)cc1,inactive
15,C[N+]1(CCCCSc2ccc(O)cc2)CCCCC1,> 39 µM
16,COc1cc(/C=N/NC(=O)CCN2CCCCC2)ccc1O,inactive
17,Cc1scc(C(=O)N2CCN(c3ccc(Cl)cc3)CC2)c1C,inactive
18,N#CCCN(C(=O)COC(=O)c1cc(=O)c2ccccc2o1)c1ccccc1,inactive
19,O=C(C[C@@H]1C[C@H]2c3cc(NC(=O)Nc4ccccc4)ccc3O[C@H]2[C@H](CO)O1)NCc1ccccc1,inactive
20,COc1ccc(C2=NS(=O)(=O)N(C)C(C(=O)N3CCN(C)CC3)=C2)cc1,inactive
21,N/C(=N\N=C\c1ccc(O)cc1)c1nonc1N,5.49 µM (active)
22,COc1ccccc1Nc1nnc(SCc2cc(=O)n3ccsc3n2)s1,> 39 µM
23,COc1cc(/C=C/C(=O)OCC(=O)NC(=O)NC(C)C)ccc1O,inactive
24,CNC(=O)C[C@H]1CC[C@@H]2[C@H](COc3ccc(NC(=O)Nc4ccc(C)cc4)cc3C(=O)N2C)O1,> 39 µM
25,CC1CCN(CCCn2c(=S)[nH]c3c(sc4ccccc43)c2=O)CC1,> 39 µM
26,CCCc1[nH]c(=O)c(C#N)c2c1CCCC2,inactive

row,Structure (SMILES),AC50
1,Cc1ccn2c(Cc3ccccc3)c(-c3ccc(F)cc3)nc2c1,inactive
2,COc1cccc(CC(=O)OCC(=O)Nc2c(C)nn(-c3ccccc3)c2C)c1,inactive
3,O=C(NCc1ccncc1)[C@@H]1CCCN1C(=O)[C@@H]1CCCN1,inactive
4,CCCc1cc(=O)oc2c3c(cc(OCC(=O)NCCCn4ccnc4)c12)OC(C)(C)CC3,inactive
5,Cn1ncc(Cl)c1C(=O)N/N=C/c1cccc(OC2CSC2)c1,> 39 µM
6,O=C(NCCc1ccc(Cl)cc1)C1CCN(S(=O)(=O)c2ccc(Br)s2)CC1,inactive
7,Cc1ccc(NNC(=O)c2ccno2)cc1C,0.302 µM (active)
8,CC1CCC/C(=C\c2ccc(O)cc2)C1=O (configuration not stated),7.48 µM (active)
9,COc1cc2[nH]c(=S)n(Cc3cccs3)c(=O)c2cc1OC,inactive
10,CCCCn1c(=S)[nH]c2c(=O)n(C)c(=O)n(C)c21,14.9 µM (active)
11,COc1ccc(C(NC(C)=O)c2cc(Cl)c3cccnc3c2O)cc1 (configuration not stated),inactive
12,COc1ccc(C2=NS(=O)(=O)N(C)C(C(=O)NC(C)c3ccccc3)=C2)cc1 (configuration not stated),inactive
13,O=C(C[C@H]1C[C@H]2c3cc(NC(=O)c4ccc5c(c4)OCO5)ccc3O[C@H]2[C@@H](CO)O1)NCc1cccc(F)c1,inactive
14,CC(OC(=O)[C@@H](NC(=O)OCc1ccccc1)C(C)C)C(=O)Nc1ccc(N2CCOCC2)cc1 (some centres not stated),inactive
15,Cc1ccc(C2=NS(=O)(=O)N(C)C(C(=O)NCc3ccccc3)=C2)cc1,inactive
16,CCC(=O)N1CC[C@@H]2[C@H]1c1cc(-c3ccccc3)ccc1N(C)[C@H]2CO,4.44 µM (active)
17,O=C(NNC(=O)c1cccc2ccccc12)c1cccc(F)c1,inactive
18,CC1C(=O)NN=C1c1ccc([N+](=O)[O-])cc1 (configuration not stated),inactive
19,COc1ccccc1-n1c(CCC(=O)O)ccc1-c1ccccc1,inactive
20,Cc1[nH]c(-c2ccc(F)cc2)cc1C(=O)N1CCN(c2ccccc2)CC1,inactive
21,O=C(Nc1ccc(N2CCOCC2)c(Cl)c1)c1ccc(Cl)cc1,12.3 µM (active)
22,COC(=O)C[C@H]1CC[C@@H]2[C@@H](COc3ccc(NC(=O)c4cccc(OC)c4)cc3C(=O)N2C)O1,inactive
23,Cn1c(=O)c2c([nH]c(=S)n2Cc2ccc(Cl)cc2)n(C)c1=O,inactive
24,Cc1nn(C)cc1-c1n[nH]c(=S)n1-c1ccc(F)cc1,inactive
25,CC(=O)N/C(=C\c1ccccc1)C(=O)Nc1ccc(O)cc1,17 µM (active)
26,O=C(CNS(=O)(=O)c1ccc([N+](=O)[O-])cc1)N/N=C\c1ccc(O)cc1,13.2 µM (active)

row,Structure (SMILES),AC50
1,CCn1c(SCC(=O)OC)nnc1-c1ccccc1,inactive
2,CC[C@H](C)[C@H]1CNC(=S)N1CC1CCN(CCCC2CCCC2)CC1,inactive
3,CN1C(=O)c2cc(NC(=O)Nc3ccccc3Cl)ccc2OC[C@H]2O[C@@H](CC(=O)NCCCN3CCOCC3)CC[C@H]21,inactive
4,COc1ccc(C(=O)OCC(=O)Nc2ccc3[nH]c(=O)[nH]c3c2)c(OC)c1OC,inactive
5,O=C(Nc1ccccc1F)N1C[C@@H]2N[C@H](C1)C2c1ccc(-c2cccc(F)c2)cc1 (some centres not stated),inactive
6,O=C(NC(=S)NNC(=O)c1ccccc1F)c1cccnc1,inactive
7,COc1ccccc1C1=NNC(=NCc2ccccc2)SC1,> 39 µM
8,CCOC(=O)C(=O)NNc1ccc(Cl)cc1,0.594 µM (active)
9,CCOc1ccccc1/C=C/c1onc(C)c1S(=O)(=O)N1CCC(C(=O)NC(C)(C)C)CC1,inactive
10,O=C(Nc1ccc2c(c1)OCCO2)c1cc2ccccc2o1,> 39 µM
11,NC(=O)C1(Nc2ccc(-c3ccc(Br)cc3)cc2)CCCC1,inactive
12,O=C(C[n+]1ccccc1)N/N=C/c1ccc(O)cc1,20.2 µM (active)
13,O=C(C[C@@H]1CC[C@H]2[C@@H](COC[C@@H](O)CN2C(=O)c2ccccn2)O1)NC1CCC1,inactive
14,Cc1ccc(NC(=O)C2OCCc3ccccc32)cc1C (configuration not stated),inactive
15,CCOc1ccc2ccccc2c1/C=N/NC(=O)c1ccncc1,inactive
16,O=C(c1cn(-c2ccccc2)nc1-c1ccncc1)n1nnc2ccccc21,inactive
17,CNc1cncc(-c2ccc(O)cc2)n1,11.7 µM (active)
18,Cc1ccc(-n2c(SCC(=O)O)nc3c(sc(=S)n3-c3ccc(C)c(C)c3)c2=O)cc1,13.7 µM (active)
19,CCOC(=O)c1ccc2ncc(-c3ccccc3)nc2c1,inactive
20,CNC(=O)C[C@H]1CC[C@@H]2[C@@H](COc3ccc(NC(=O)c4cccc(OC)c4)cc3C(=O)N2C)O1,inactive
21,CC(=O)N1CC[C@@H]2[C@@H](CO)Nc3ccc(-c4ccccc4)cc3[C@@H]21,11.5 µM (active)
22,Nc1ccc2c(c1)Nc1ccccc1CC2,9.36 µM (active)
23,O=C1CSC(=Nc2ccc(O)cc2)N1,17.6 µM (active)
24,CCOc1cc(/C=N\n2nnnc2N)ccc1O,inactive
25,Cc1nc2[nH]c(=S)[nH]c2c(=O)[nH]1,> 39 µM
